Measured values published in the supplement of paper PMC13380429.

Tested on: Vero E6 infected with SARS-CoV-2
Assay: inhibition of SARS-CoV-2 cytopathic effect; higher = more antiviral protection, active = above 15
Conditions: 48 h

Measured: inhibition of SARS-CoV-2 cytopathic effect

CCCc1cc(=O)[nH]c(=S)[nH]1 [propylthiouracil]
inactive: 1 nM 3.65% | 8.33 nM -8.68% | 100 nM 2.66% | 833.33 nM 2.01% | 10000 nM -1.99%

CC(=O)CC/C=C(\C)CC/C=C(\C)CC/C=C(\C)CCC=C(C)C [teprenone]
inactive: 1 nM -0.07% | 8.33 nM 1.34% | 100 nM -1.34% | 833.33 nM 1.98% | 10000 nM 0.16%

O=C1Nc2ccc(Cl)c3c2C1(CCCCN1CC=C(c2ccc(Cl)cc2)CC1)CCC3 (stereo not given)
inactive: 1 nM 0.36% | 8.33 nM -1.45% | 100 nM -2.5% | 833.33 nM -2.84% | 10000 nM -3.25%

O=c1c(-c2ccc(O)cc2)coc2cc(O)cc(O)c12 [genistein]
inactive: 1 nM -1.79% | 8.33 nM 1.66% | 100 nM 2.02% | 833.33 nM 3.3% | 10000 nM -1.82%

CC(C)(C#N)c1cc(Cn2cncn2)cc(C(C)(C)C#N)c1 [anastrozole]
inactive: 1 nM -1.6% | 8.33 nM 0.38% | 100 nM -0.32% | 833.33 nM -1.74% | 10000 nM -0.89%

CC[C@@H](C)CNCC(=O)N1CCc2sccc2[C@@H]1COc1cccc(C)c1
inactive: 1 nM 2.77% | 8.33 nM 3.61% | 100 nM 2.09% | 833.33 nM 1.08% | 10000 nM -6.12%

CC(C)c1cnn2c(NCc3ccccc3)cc(NCCCCCCN)nc12
inactive: 1 nM 2.49% | 8.33 nM -1.33% | 100 nM -2.16% | 833.33 nM 1.83% | 10000 nM -12.8%

CCO[C@H]1O[C@@H]2O[C@@]3(C)CC[C@H]4[C@H](C)CC[C@@H]([C@H]1C)[C@@]24OO3 [artemotil]
inactive: 1 nM -0.58% | 8.33 nM -2.88% | 100 nM 1.56% | 833.33 nM 0.29% | 10000 nM 1.11%

COc1cc(OC)cc(C(=O)NNC(=O)Nc2cccc3ccccc23)c1
inactive: 1 nM 0.29% | 8.33 nM -2.09% | 100 nM -1.74% | 833.33 nM 2.71% | 10000 nM -1.92%

Cc1nc2ccccn2c(=O)c1CCN1CCC(C(=O)c2ccc(F)cc2)CC1 [pirenperone]
inactive: 1 nM 1.65% | 8.33 nM 1.73% | 100 nM -0.8% | 833.33 nM 1.4% | 10000 nM 0.69%

CCOC(=O)c1ncc2[nH]c3cccc(OC(C)C)c3c2c1C
inactive: 1 nM 2.48% | 8.33 nM -1.73% | 100 nM 3.11% | 833.33 nM 5.05% | 10000 nM 7.71%

CCC(C)(C)c1ccc(CC(C)CN2C[C@@H](C)O[C@@H](C)C2)cc1 (stereo not given in full) [amorolfine]
inactive: 1 nM 1.24% | 8.33 nM 0.11% | 100 nM 1.63% | 833.33 nM 3.07% | 10000 nM 1.19%

Cc1ncc(C[n+]2csc(CCO)c2C)c(N)n1 [thiamine]
inactive: 1 nM -3.81% | 8.33 nM -0.57% | 100 nM -1.61% | 833.33 nM -1.44% | 10000 nM 0.13%

C=CCNc1c(O)cc2c(O)c1C[C@@H](C)C[C@H](OC)[C@H](O)[C@@H](C)/C=C(\C)[C@H](OC(N)=O)[C@@H](OC)/C=C\C=C(/C)C(=O)N2 [retaspimycin]
inactive: 1 nM 2.45% | 8.33 nM 0.93% | 100 nM 6.54% | 833.33 nM 5.56% | 10000 nM 8.73%

C[C@]12CC[C@H](O)C[C@H]1CC[C@@H]1[C@@H]2C[C@@H](O)[C@]2(C)[C@@H](C3=CC(=O)OC3)CC[C@]12O [digoxigenin]
inactive: 1 nM -0.69% | 8.33 nM -0.54% | 100 nM -6.58% | 833.33 nM -10.3% | 10000 nM -14.1%

Cc1ccc(NCCCc2ccccc2)c(N)c1 [NFKB-activation-inhibitor-II]
inactive: 1 nM -0.97% | 8.33 nM -0.96% | 100 nM -1.32% | 833.33 nM -1.12% | 10000 nM 2.24%

CC(C)=CCC/C(C)=C/CC/C(C)=C/CCC(=O)OC/C=C(\C)CCC=C(C)C [geranyl-farnesylacetate]
inactive: 1 nM -0.32% | 8.33 nM 0.94% | 100 nM -2.76% | 833.33 nM 0.87% | 10000 nM 1.54%

N[C@H](C(=O)O)[C@H](O)c1ccc(O)c(O)c1 [droxidopa]
inactive: 1 nM 1.22% | 8.33 nM 3.16% | 100 nM 5.47% | 833.33 nM 1.07% | 10000 nM -5.92%

O=C(O)C1CN(Cc2ccc(-c3nc4cc(Cc5ccccc5F)ccc4s3)c(F)c2)C1
inactive: 1 nM 1.34% | 8.33 nM 1.1% | 100 nM 2.02% | 833.33 nM 0.03% | 10000 nM 1.58%

CCc1nc(N)nc(N)c1-c1ccc(Cl)cc1 [pyrimethamine]
inactive: 1 nM 2.57% | 8.33 nM 3.29% | 100 nM 2.35% | 833.33 nM 1.69% | 10000 nM -1.07%

O=c1cc(-c2ccccc2)oc2cc(O)c(O)c(O)c12 [baicalein]
inactive: 1 nM 1.61% | 8.33 nM 3.69% | 100 nM -0.24% | 833.33 nM -2.55% | 10000 nM -5.11%

O=C(O)CCn1c2c(c3ccccc31)C[C@H](NS(=O)(=O)c1ccc(F)cc1)CC2 [ramatroban]
inactive: 1 nM -0.49% | 8.33 nM 0.09% | 100 nM 0.01% | 833.33 nM 0.06% | 10000 nM 2.02%

N=C(N)c1ccc(N2CCN(C3CCN(CC(=O)O)CC3)CC2)cc1
inactive: 1 nM -1.25% | 8.33 nM 0.6% | 100 nM 0.06% | 833.33 nM -0.33% | 10000 nM 1.5%

O=C1NCCc2[nH]c(-c3ccncc3)cc21
inactive: 1 nM -0.31% | 8.33 nM -0.69% | 100 nM -1% | 833.33 nM -0.56% | 10000 nM -3.45%

COc1ccc(C(=O)c2c(C)n(CCN3CCOCC3)c3ccccc23)cc1 [pravadoline]
inactive: 1 nM 3.43% | 8.33 nM 2.8% | 100 nM -0.1% | 833.33 nM -1.26% | 10000 nM -0.15%

O=C1NC(c2cccc([N+](=O)[O-])c2)=CCN1c1ccccc1O [icilin]
inactive: 1 nM -1.18% | 8.33 nM 2.89% | 100 nM 1.15% | 833.33 nM 0.66% | 10000 nM 0.77%

Cc1cc(C)c(S(=O)(=O)n2cc(C)cc2C)c(C)c1
inactive: 1 nM -0.12% | 8.33 nM -0.02% | 100 nM 2.14% | 833.33 nM 0.3% | 10000 nM -1.17%

CCCC(C(=O)OCCN(CC)CC)(c1ccccc1)c1ccccc1 [proadifen]
inactive: 1 nM -8.13% | 8.33 nM -2.48% | 100 nM -0.9% | 833.33 nM -3.07% | 10000 nM -9.2%

COc1ccc(C(=O)c2c(C)n(CCN3CCOCC3)c3cc(I)ccc23)cc1
inactive: 1 nM -3.57% | 8.33 nM -3.84% | 100 nM -3.42% | 833.33 nM -0.63% | 10000 nM 2.05%

Clc1ccc(C(Cn2ccnc2)OCc2ccsc2Cl)c(Cl)c1 (stereo not given) [tioconazole]
inactive: 1 nM 6.75% | 8.33 nM -2.6% | 100 nM 5.03% | 833.33 nM -4.33% | 10000 nM -5.16%

Oc1cccc2cccnc12 [oxyquinoline]
inactive: 1 nM -1.21% | 8.33 nM -0.58% | 100 nM 0.04% | 833.33 nM 2.84% | 10000 nM -0.31%

CCCN1CCC[C@@H]2Cc3nc(N)ncc3C[C@H]21 [quinelorane]
inactive: 1 nM 0.91% | 8.33 nM -0.4% | 100 nM 0.8% | 833.33 nM -1.2% | 10000 nM -1.06%

CC(C)Oc1ccc(-c2nc(-c3cccc4c3CC[C@H]4NCCC(=O)O)no2)cc1C#N
inactive: 1 nM -2.71% | 8.33 nM -1.13% | 100 nM 0.51% | 833.33 nM 2.4% | 10000 nM -0.03%

C=C1c2cccc(O)c2C(=O)C2=C(O)[C@]3(O)C(=O)C(C(N)=O)=C(O)[C@@H](N(C)C)[C@@H]3[C@@H](O)[C@H]12 [methacycline]
inactive: 1 nM 1.27% | 8.33 nM -0.1% | 100 nM 1.49% | 833.33 nM 0.36% | 10000 nM 2.34%

CNC(=O)[C@H](Cc1c[nH]c2ccccc12)NC(=O)[C@@H](CC(=O)NO)CC(C)C [ilomastat]
inactive: 1 nM 3.69% | 8.33 nM 1.87% | 100 nM -1.16% | 833.33 nM 2.15% | 10000 nM -0.18%

COc1ccc([C@@H]2CC(=O)c3c(O)cc(O[C@@H]4O[C@H](CO)[C@@H](O)[C@H](O)[C@H]4O[C@@H]4O[C@@H](C)[C@H](O)[C@@H](O)[C@H]4O)cc3O2)cc1O [neohesperidin]
inactive: 1 nM -2.2% | 8.33 nM 0.62% | 100 nM 2.24% | 833.33 nM -0.64% | 10000 nM -3.03%

O=c1c(-n2ccnn2)c[nH]n1-c1cc(N2CCOCC2)ncn1 [molidustat]
inactive: 1 nM 1.15% | 8.33 nM -0.02% | 100 nM -0.4% | 833.33 nM 3.64% | 10000 nM 2.32%

C[N+]1([O-])[C@@H]2C[C@@H](OC(=O)[C@H](CO)c3ccccc3)C[C@H]1[C@@H]1O[C@@H]12 (stereo not given in full) [scopolamine-N-oxide]
inactive: 1 nM 7.18% | 8.33 nM 4.58% | 100 nM 3.81% | 833.33 nM 13.6% | 10000 nM 3.51%

O=C(CN1C(=O)C2(CCCC2)NC[C@H]1c1cc(F)cc(F)c1)Nc1ccc2c(c1)C[C@@]1(C2)C(=O)Nc2ncccc21
inactive: 1 nM -6.85% | 8.33 nM -7.92% | 100 nM -8.42% | 833.33 nM -6.83% | 10000 nM -2.55%
